According to PubChem BioAssay (Tox21):
Results filed as inconclusive are left out. Active and inactive are the calls of the source. Calls follow the shape of the dose curve; as a rule, active = well fitted activation curve with a large enough effect in the signal ratio in the repeat runs, with a control signal flat (not every such curve was filed as active); inconclusive = weak or mixed curves; inactive = flat fitted curve, though single readings scatter; the % refers to the signal ratio.

Assay: qHTS assay for small molecule activators of the heat shock response signaling pathway (AID 743210)
Settings: HeLa HSE-bla reporter, beta-lactamase ratio, 5 h; series mostly up to 62.6 µM
Source text: U.S. Tox21 Program National Center for Advancing Translational Sciences [NCATS] NIH Chemical Genomics Center [NCGC] U.S. Environmental Protection Agency [EPA] National Institutes of Environmental Health Sciences [NIEHS] National Toxicology Program [NTP] U.S. Food and Drug Administration [FDA] Tox21 Assay Overview: Various chemicals, environmental and physiological stress conditions may lead to the activation of heat shock response/ unfolded protein response (HSR/UPR). There are three heat shock transcription factors (HSFs) (HSF-1, -2, and -4) mediating transcriptional regulation of the human HSR. To identify the compounds that activate HSR signaling, HSE-bla HeLa cell line (Invitrogen, Carlsbad, CA, USA) containing a beta-lactamase reporter gene under the control of the heat shock response elements was used to screen the Tox21 10K compound library.
Tox21 Assay Protocol Summary: The CellSensor HSE-bla HeLa cells (Invitrogen, Carlsbad, CA, USA) were dispensed at 1500 cells/6uL/well into 1536-well black wall/clear bottom plates using a Multidrop combi (Thermo Fisher Scientific, Waltham, MA) dispenser. After the assay plates were incubated at 37 C and 5% CO2 overnight, 23 nL of compounds dissolved in DMSO, positive controls or DMSO only was transferred to the assay plate by a Pintool station (Kalypsys, San Diego, CA). The plates were incubated at 37 C for 5 h. After 1 uL of LiveBLAzerTM B/G FRET substrate was added using a Flying Reagent Dispenser (Beckman Coulter, Indianapolis, IN, USA), the plates were incubated at room temperature for 2.5 h, and fluorescence intensity was measured by an Envision plate reader (PerkinElmer, Shelton, CT).

Row | SMILES | outcome
1 | IC(I)I | inactive
2 | COCCOCCOCCO | inactive
3 | Cc1ccc(C)c(O)c1 | inactive
4 | Cc1ccc(S(=O)(=O)O)cc1C | inactive
5 | C=CN1CCCC1=O | inactive
6 | CC(C)[C@@H]1CC[C@@H](C)CC1=O | inactive
7 | NC[C@H](O)c1ccc(O)c(O)c1 | inactive
8 | O=C(O)c1cc(=O)[nH]c(=O)[nH]1 | inactive
9 | CCc1cccc2c3c([nH]c12)C(CC)(CC(=O)O)OCC3 (stereo not given) | inactive
10 | Brc1nc2ccccc2s1 | inactive
11 | CN(Cc1cnc2nc(N)nc(N)c2n1)c1ccc(C(=O)N[C@@H](CCC(=O)O)C(=O)O)cc1 | inactive
12 | CC/C=C\C/C=C\C/C=C\CCCCCCCC(=O)O | inactive
13 | CCCCCCCCCCCCO | inactive
14 | CC(=O)O[C@]1(C(C)=O)CC[C@H]2[C@@H]3C=C(C)C4=CC(=O)CC[C@]4(C)[C@H]3CC[C@@]21C | inactive
15 | CC(=O)O[C@]1(C(C)=O)CC[C@H]2[C@@H]3C=C(Cl)C4=CC(=O)CC[C@]4(C)[C@H]3CC[C@@]21C | inactive
16 | COC(=O)C(C)Oc1ccc(Oc2ncc(C(F)(F)F)cc2Cl)cc1 (stereo not given) | inactive
17 | ClC/C=C/CCl | inactive
18 | Cc1ccc(C(C)(C)C)c(O)c1 | inactive
19 | OCCNCCO | inactive
20 | Cc1ccc(C(C)(C)C)cc1 | inactive

Row | SMILES | outcome
21 | CC[C@]12CCCN3CCc4c(n(c5ccccc45)[C@@](O)(C(=O)OC)C1)[C@@H]32 | inactive
22 | Cc1cccc(Nc2ccccc2C(=O)O)c1C | inactive
23 | CCO[Si](CCCNC(N)=O)(OCC)OCC | inactive
24 | CCCCCCOCCOCCO | inactive
25 | CC(=O)[C@@]1(O)CC[C@H]2[C@@H]3C[C@H](C)C4=CC(=O)C=C[C@]4(C)[C@@]3(F)[C@@H](O)C[C@@]21C | inactive
26 | O=C1CCc2ccccc2O1 | inactive
27 | NCCOCCO | inactive
28 | CN1CCOCC1 | inactive
29 | CC1(C)O[C@@H]2C[C@H]3[C@@H]4C[C@H](F)C5=CC(=O)C=C[C@]5(C)[C@@]4(F)[C@@H](O)C[C@]3(C)[C@]2(C(=O)CO)O1 | inactive
30 | C=CCCCCCCCCCC | inactive
31 | CCCCCCCCCCC(CO)CCCCCCCC (stereo not given) | inactive
32 | Oc1ccc(C(c2ccc(O)cc2)C(Cl)(Cl)Cl)cc1 | inactive
33 | Nc1cc(Cl)c(N)c(Cl)c1 | inactive
34 | NCCN | inactive
35 | NCCS(=O)(=O)O | inactive
36 | O=S1(=O)CCCO1 | inactive
37 | Nc1ccc2c(c1)C(=O)c1ccccc1C2=O | inactive
38 | COc1cc([C@H]2Oc3cc([C@H]4Oc5cc(O)cc(O)c5C(=O)[C@@H]4O)ccc3O[C@@H]2CO)ccc1O | inactive
39 | CC(=O)Nc1ccc2c(c1)Cc1cc(NC(C)=O)ccc1-2 | inactive
40 | CNC[C@H](O)c1ccc(O)c(O)c1 | inactive
